Bioassay records from PubChem.
Dicer processing – inhibitors of Dicer pre-microRNA processing, primary screen, biochemical, cat-ELCCA, chemiluminescence. hit rate 6% among 47,000. z-score at 25 µM. AID 1347074, 2019. cat-ELCCA pre-miR-21 Dicer processing; stronger effect = higher value; in the data active = z-score above about 3, passing the limit was not always enough;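 note: higher signal means more uncleaved substrate so more Dicer inhibition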
Of the large screens only hits and unclear results are named; the others gave an inactive call. The sample as a whole holds a higher share of hits than the screen did.

CCCCC#Cc1cncc(C(=O)N/N=C/c2ccccc2)c1	none
CCc1ccc(CNc2nc3ccccc3n2CCN(CC)CC)cc1	Dicer processing 3.3
N#CCC(=O)NNC(=S)Nc1ccc(Cl)c(Cl)c1	none
O=[N+]([O-])c1cc(C(F)(F)F)ccc1NCC1CC1	none
c1ccc(-c2nc3ccccc3s2)cc1	none
Nc1nc2c(s1)C(=O)CC(c1ccccc1)C2 (centres undefined)	none
Nc1ccc2nc(CCCc3nc4ccccc4s3)[nH]c2c1	none
Cc1cc(C)c(C#N)c(OC(=O)c2c(F)cccc2F)n1	Dicer processing 71
Cc1[nH]nc(-c2ccc(O)cc2O)c1Oc1ccccc1	none
CCOC(=O)c1cc(CC)sc1NC(=O)C(Cl)Cl	none
COc1ccc(C2Oc3ccccc3C3CC(c4cccnc4)=NN32)cc1 (centres undefined)	none
COc1ccc(OCc2c(C#N)c3ccccc3n2C)cc1	none
COc1ncc(C(=O)NNC(=S)Nc2ccccc2)cc1[N+](=O)[O-]	none
CCCn1c(=O)c(C(N)=O)cn(C2CC2)c1=O	none
N[C@@H](CS(=O)O)C(=O)O	none
O=[N+]([O-])c1ccc(OCc2ccccc2)cc1/C=C\N1CCCC1	Dicer processing 3
CSc1sc(/C(C)=N\O)c2c1/C(=N\O)CC(C)(C)C2	Dicer processing 5.6
O=S(=O)(c1ccc(Cl)cc1)c1nc(-c2ccccc2Br)oc1N1CCOCC1	none
Cc1c(NC(=O)CN(c2cccc3ccccc23)S(C)(=O)=O)c(=O)n(-c2ccccc2)n1C	none
Cn1c(SCC(=O)c2ccc(C#N)cc2)nnc1-c1ccc2ccccc2c1	none
Cc1onc(-c2c(F)cccc2Cl)c1C(=O)N1CC(Oc2ccc(Cl)cc2)C1	none
COc1cccc(OCCn2cc(C(=O)c3cccs3)c3ccccc32)c1	none
Cc1c2c(n3c(nc4ccccc43)c1C#N)N(Cc1cccnc1)CC2	none
Cc1ccc(-n2sc(=O)n(Cc3ccc(F)cc3)c2=O)cc1	none
CCN1/C(=C/c2ccc3cc(C)ccc3[n+]2CC)Sc2cc(NC(C)=O)ccc21	none
O=C(c1cc2n(n1)C(C(F)(F)F)CC(c1ccccc1)N2)N1CCOCC1 (centres undefined)	Dicer processing 3.6
N#CCC(=O)NNC(=S)Nc1cc(C(F)(F)F)cc(C(F)(F)F)c1	none
O=C(c1cnn2c1NC(c1ccc(F)cc1)CC2C(F)(F)F)N1CCCCC1 (centres undefined)	none
Cc1cc(=O)oc2c1c(C(F)(F)F)nn2-c1ccccc1	none
Cc1ccc(N2CC(O)=C(c3nc4ccccc4c(=O)[nH]3)C2=N)c(C)c1	none
COc1ccc2c(=O)cc(-c3ccccc3)oc2c1	none
CCCOC(=O)Cn1nnc2sc3c(c2c1=O)CCCC3	none
CSc1c(C#N)c(-c2cccs2)nn1CC(=O)N/N=C/c1c(F)cccc1Cl	none
O=C(NCc1ccccc1)C1Sc2nnc(-c3ccccc3)n2NC1c1ccc(F)cc1 (centres undefined)	none
Cc1nn(-c2ccccc2)nc1CNC(=O)c1ncoc1-c1ccccc1	none
CC1CCN(C(=O)Cn2nnc3sc4c(c3c2=O)CCCC4)CC1	Dicer processing 3.5
O=S(=O)(Nc1nc(SCc2ccc(Cl)cc2)n[nH]1)c1ccc(F)cc1	none
CCOc1ccccc1Nc1cc(C)nc2ccc(OC)cc12	none
COc1ccc(C2CC(=O)C3=C(C2)Nc2ccccc2NC3c2coc3ccc(Cl)cc3c2=O)cc1 (centres undefined)	none
COc1ccc2nc(C)cc(Nc3ccccc3OC)c2c1	Dicer processing 3.32
COc1cccc(/C=N/NC(=O)CN2C(=O)CSc3ccccc32)c1	Dicer processing 3.2
CSC1=N/C(=C\c2ccc(C(=O)O)cc2)C(=O)S1	none
c1ccc(CCN2CN(CCCN3CCOCC3)c3nc4ccccc4n3C2)cc1	none
CC1(C)O[C@@H]2C[C@H]3[C@@H]4CCC5=CC(=O)CC[C@]5(C)[C@@]4(F)[C@@H](O)C[C@]3(C)[C@]2(C(=O)CCl)O1	none
CCNC(=O)Nc1nc2ccccc2s1	Dicer processing 4.41
CCOC(=O)NNC(=S)NCC(C)CC (centres undefined)	none
CCNC(=S)N/N=C/c1cc(OC)c(OC)c(OC)c1	none
CN(CCc1ccccn1)Cc1ccc(F)cc1	none
Cc1ccccc1C1=NC(C(F)(F)F)(C(F)(F)F)N=C(N2CCOCC2)O1	none
CCc1ccc(C(=O)/C=C/Nc2cccc(Cl)c2)cc1	none
CSC1=NCC(=O)N1CCc1c[nH]c2ccccc12	none
CCOC(=O)NC(=S)Nc1ccc(C(C)(C)C)cc1NC(=S)NC(=O)OCC	none
C=CCSc1n[nH]c(=O)n1C1CCCCC1	none
Cc1cc2n(n1)C(c1cc(Br)ccc1O)Nc1ccccc1-2 (centres undefined)	Dicer processing 4.63
O=C(CSc1ncn[nH]1)N1c2ccccc2Sc2ccccc21	none
CCOC(=O)C1=NNC2C(=O)N(c3cccc(Cl)c3C)C(=O)C12 (centres undefined)	none
COc1ccc(-c2nc3ccccc3o2)cc1N	Dicer processing 4.3
COCCCNC(=S)Nc1c(C)cc(C)cc1C	none
Cc1nnc(SCC(=O)N2CCN(S(=O)(=O)c3ccccc3)C2)s1	none
Cn1cnc([N+](=O)[O-])c1Sc1cccc(C(F)(F)F)c1	none
CCN1C(=O)C2(/C(=C(/O)c3ccc(C)c(F)c3)C(=O)C(=O)N2CCN2CCOCC2)c2ccccc21 (centres undefined)	none
Cc1ccc(-c2csc3nc(-c4cccs4)oc(=O)c23)cc1	Dicer processing 5.4
Cc1ccccc1C1Nc2ccccc2NC2=C1C(=O)CC(c1ccccc1)C2 (centres undefined)	none
O=C1C(=O)N2C(=C1C(=O)N1CCOCC1)c1ccccc1CC21CCCCC1	none
CC(C)(C)S(=O)(=O)/C(C#N)=C/N/N=C/c1c(Cl)cccc1Cl	none
CCN1C(=O)C2(/C(=C(/O)c3ccc(C)cc3)C(=O)C(=O)N2CCOC)c2ccccc21 (centres undefined)	none
COc1ccccc1OCC(=O)O	none
O=c1cc(-c2ccccc2)nc2cc(-c3cccs3)[nH]n12	Dicer processing 3.1
COc1ccc(OC)c(S(=O)(=O)N(C(=O)C(C)C)c2ccc3oc(=O)sc3c2)c1	none
COC(=O)c1[nH]c2ccc([N+](=O)[O-])cc2c1-c1ccccc1	none
O=C(Nc1ccc(F)cc1)Nc1nc(-c2ccc(F)c(F)c2)cs1	Dicer processing 3
O=C1Nc2ccccc2C1=NCCCN=C1C(=O)Nc2ccccc21	none
Cc1ccc(S(=O)(=O)NC(=O)Nc2nc(-c3ccc(C)c(Cl)c3)c(C)s2)cc1	none
COc1ccc(N2C(=O)N(c3ccc(OC)cc3)C3CS(=O)(=O)CC32)cc1 (centres undefined)	Dicer processing 3.9
Cc1ccc(C2CC(C(F)(F)F)n3nc(C(=O)NCc4cnn(C)c4C)c(Cl)c3N2)cc1 (centres undefined)	none
O=C1CSC(=O)N1CC(O)Cn1c2ccc(Cl)cc2c2cc(Cl)ccc21 (centres undefined)	none
COc1ccc(C2=NN3C(C2)c2ccccc2OC3c2cccs2)cc1 (centres undefined)	none
COc1ccc(C2CC(=O)C3=C(C2)Nc2ccccc2NC3c2cccc(Br)c2)cc1 (centres undefined)	none
CCn1c2ccccc2c2nnc(SCC(=O)Nc3cc(C)on3)nc21	none
COC(=S)Nc1c(Br)cc(C)cc1Br	none
CCc1ccccc1N1CC23C=CC(O2)C(C(=O)O)C3C1=O (centres undefined)	none
COc1ccccc1-c1nc2c3c4c(sc3ncn2n1)CCCCC4	none
